These results are taken from PubChem BioAssay (NCATS).

Test [1] can be described thus: AP1 Signaling Pathway (AID 357). Note: % is set by controls: 0 for no effect and ±100 for the full control effect. The note with it: ME-180 AP-1-bla reporter, EGF-induced, beta-lactamase ratio, 5 h. The gist of the method: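 AP-1-bla ME-180 cells, Opti-MEM + 0.5% dialyzed FBS, plated overnight 37 °C. Cpd titration + EC50 EGF, 5 h 37 °C. CCF4 2.5 h RT; ex 405, em 460/530 ratio → %activity, AC50.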
For test [2], the target named is Cytochrome P450 1A2 (Homo sapiens) (UniProt P05177). Nature of the test: p450-cyp1a2 (AID 410; calls by dose curve; note: potency is the fitted concentration of half-maximal effect;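 for activity change, negative = inhibition: -100% = full effect of reference inhibitor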). The gist of the method: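 Human CYP1A2 (20nM) demethylated Luciferin-ME at its Km (100uM) in 100mM KPO4. After 10 min compound preincubation, NADPH regeneration ran the reaction 60 min at room temperature. Luciferin was read by luminescence, normalized to 57 uM furafylline.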
Chain of Cytochrome P450 1A2 (Homo sapiens) (P05177 whole entry, looked up): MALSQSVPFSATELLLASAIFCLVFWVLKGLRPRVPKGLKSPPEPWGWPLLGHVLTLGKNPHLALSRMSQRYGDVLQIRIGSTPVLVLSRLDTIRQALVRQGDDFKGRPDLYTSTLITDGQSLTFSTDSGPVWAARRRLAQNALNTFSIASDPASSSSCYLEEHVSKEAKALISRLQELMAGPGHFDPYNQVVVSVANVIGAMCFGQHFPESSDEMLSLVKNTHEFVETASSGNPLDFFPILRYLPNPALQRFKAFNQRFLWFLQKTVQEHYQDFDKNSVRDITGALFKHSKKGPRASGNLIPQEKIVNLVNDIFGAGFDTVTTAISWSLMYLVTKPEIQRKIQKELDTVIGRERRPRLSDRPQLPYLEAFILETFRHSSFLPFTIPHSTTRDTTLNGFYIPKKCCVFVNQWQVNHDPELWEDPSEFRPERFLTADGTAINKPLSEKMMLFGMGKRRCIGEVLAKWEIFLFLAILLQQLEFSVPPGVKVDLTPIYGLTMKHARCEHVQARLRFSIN

Test [3] in a line: NFAT Signaling Pathway (AID 444).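 Note: carbachol stimulus at about its EC50 of 1 µM final; % is set by controls: 0 for no effect and ±100 for the full control effect.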 The note with it: Jurkat NFAT-bla M1, carbachol, beta-lactamase ratio, 5 h. The gist of the method:
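Jurkat cells with NFAT-driven β-lactamase reporter and co-expressed M1 receptor, stimulated with carbachol (final 1 uM, ~EC50), compound titration, 5 h at 37 °C. CCF4 loaded 1 h at RT; 460/530 nm ratio gave %activity and AC50.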

Test [4] in a line: Stat Signaling Pathway (AID 446).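 Note: ME-180 cervical cancer cells given 40 pM IL-6 alongside compound; SIE-controlled beta-lactamase reporter measured as 460/530 nm FRET emission ratio; % is set by controls: 0 for no effect and ±100 for the full control effect.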 The note with it: ME-180 SIE beta-lactamase reporter, IL-6 stimulated, 5 h. The gist of the method: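 ME-180 SIE-bla cells; overnight plating; cpd + IL-6 40 pM, 5 h, 37 C; LiveBLAzer 2.5 h RT; 460/530 nm emission ratio. Normalized to 300 pM IL-6 and 125 nM JAK inhibitor controls.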
The target in test [5] is Glucocorticoid receptor (Homo sapiens) (UniProt P04150). Nature of the test: GR-GFP Redistribution (AID 450;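 active = compounds whose dose series gives a full or clear partial fitted curve of increased nuclear translocation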; note: potency is the fitted concentration of half-maximal effect). The note with it: U2OS GR-GFP nuclear translocation, laser cytometry, 2 h.
Chain of Glucocorticoid receptor (Homo sapiens) (P04150 whole entry, looked up): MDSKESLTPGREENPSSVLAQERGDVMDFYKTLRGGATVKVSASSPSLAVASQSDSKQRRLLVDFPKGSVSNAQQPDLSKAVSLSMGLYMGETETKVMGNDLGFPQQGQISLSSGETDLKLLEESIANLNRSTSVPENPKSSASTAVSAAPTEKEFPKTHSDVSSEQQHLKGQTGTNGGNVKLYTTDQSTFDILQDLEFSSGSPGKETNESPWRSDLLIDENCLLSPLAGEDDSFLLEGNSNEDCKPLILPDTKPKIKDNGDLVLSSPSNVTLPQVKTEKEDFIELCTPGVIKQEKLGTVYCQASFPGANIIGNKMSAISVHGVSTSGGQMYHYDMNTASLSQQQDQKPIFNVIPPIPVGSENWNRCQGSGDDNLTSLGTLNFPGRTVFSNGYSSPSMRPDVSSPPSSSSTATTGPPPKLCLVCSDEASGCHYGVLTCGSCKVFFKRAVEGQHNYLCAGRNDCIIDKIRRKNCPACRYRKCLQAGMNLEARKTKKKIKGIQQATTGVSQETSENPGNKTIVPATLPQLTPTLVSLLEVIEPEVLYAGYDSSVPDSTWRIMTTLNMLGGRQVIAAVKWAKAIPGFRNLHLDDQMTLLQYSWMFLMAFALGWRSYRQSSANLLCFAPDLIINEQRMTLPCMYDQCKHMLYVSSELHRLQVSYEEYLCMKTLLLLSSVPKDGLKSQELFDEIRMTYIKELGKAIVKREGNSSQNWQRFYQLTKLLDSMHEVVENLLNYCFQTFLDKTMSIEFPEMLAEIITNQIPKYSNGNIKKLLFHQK
For test [6] the target is unchanged. Nature of the test: GR-EFC Redistribution (AID 451; calls by dose curve; note: potency is the fitted concentration of half-maximal effect). The note with it: CHO-K1 GR-EFC translocation, beta-gal luminescence, 2 h. The gist of the method:
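CHO-K1 cells expressing nuclear EA and GR-ED fragments of b-gal; compounds titrated up to 46 uM final, 2 h at 37 C. GR nuclear translocation read as complemented b-gal luminescence after 1 h RT detection.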

For test [7], the target named is Mitogen-activated protein kinase 10 (Mus musculus) (UniProt Q61831). Nature of the test: JNK3 AlphaScreen Assay (AID 530).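 Note: kinase came from lysate of stimulated human HepG2 cells; signal reports phosphorylation of biotinylated GST-cJun 1-79 at Ser73 with 10 µM ATP; % is set by controls: 0 for no effect and ±100 for the full control effect.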 A digest of the protocol: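 qHTS format: compounds tested as titrations against IL-1beta/TNF-alpha-activated HepG2 lysate JNK3 with biotin-GST-cJun substrate and 10 uM ATP at room temperature. Loss of anti-phospho-cJun AlphaScreen signal indicates inhibition.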

Where [8] appears, read: at 38 µM (top of the series) unless noted.

Where “and” joins values, the source holds several entries; their conditions need not be identical. Equal entries are not always repeated. Records with an inconclusive call do not appear. A structure can be active in one record and inactive in another. Calls of active or inactive are those of the source. Unless noted, calls come from the whole dose curve; as a rule, active = well fitted curve in either direction with a large enough effect (not every such curve was filed as active); inconclusive = small, poorly fitted or top-dose-only effect, or another doubt; inactive = flat fitted curve, though single readings scatter.

Consider `O=C(O)c1cc(=O)cc(C(=O)O)[nH]1`, for which the activity change, negative = inhibition in test [1] (setting [8]) was -11.2% (inactive); in test [3] (setting [8]), -5.4% (inactive). Besides, the Potency result in test [2] is “inactive”. For the same compound, the activity, negative = inhibition in test [4] (setting [8]) was 10.8% (inactive). In addition, the Potency in test [5] and in test [6] was > 46 µM (inactive) in each case. In addition, in test [7], the result was inactive.

For `CC(C)NC[C@H](O)COc1ccc(CC(N)=O)cc1`, the activity change, negative = inhibition in test [1] (at 17.2 µM (top of the series)) is -3.59% (inactive) and 11.3% (inactive); in test [1] (at 38 µM (top of the series)) it was 0.299% (inactive) and 0.963% (inactive) and -3.89% (inactive); in test [3] (at 17.2 µM (top of the series)), -9.34% (inactive) and -0.713% (inactive); in test [3] (at 38 µM (top of the series)), -2.26% (inactive) and 6.34% (inactive) and 5.93% (inactive). Moreover, the activity, negative = inhibition was 2.19% (inactive) and -5.69% (inactive) in test [4] (at 17.2 µM (top of the series)); 0.94% (inactive) and 14.3% (inactive) in test [4] (at 38 µM (top of the series)). The call in test [7] was inactive.

For the compound `COc1ccc2c(c1)c(CC(=O)O)c(C)n2C(=O)c1ccccc1`, the activity change, negative = inhibition in test [1] (setting [8]) is 1.55% (inactive); in test [3] (setting [8]), -0.217% (inactive). Also, the Potency in test [2] is 12.6 µM (active); in test [5], > 46 µM (inactive); in test [6] it was > 46 µM (inactive). Besides, the activity, negative = inhibition in test [4] (setting [8]) is -19% (inactive).

Take `O=c1[nH]c2cc(Cl)ccc2c(O)c1-c1ccc(Oc2ccccc2)cc1`: the values for the activity change, negative = inhibition in test [1] (setting [8]) and in test [3] (setting [8]) were 3.01% (inactive) and -0.707% (inactive), respectively. Further, the Potency in test [2] was 10 µM (active); in test [5], > 46 µM (inactive). Besides, the activity, negative = inhibition in test [4] (setting [8]) was -10.1% (inactive).

In the case of `COc1ccc(C(=O)NCc2cccnc2)cc1C(=O)NCc1cccnc1`, the activity change, negative = inhibition in test [1] (at 17.2 µM (top of the series)) was 9.58% (inactive); in test [1] (at 38 µM (top of the series)), 4.86% (inactive); in test [3] (at 17.2 µM (top of the series)), -4.93% (inactive); in test [3] (at 38 µM (top of the series)) it was -7.04% (inactive). In test [5], the Potency is > 46 µM (inactive) and > 20.6 µM (inactive).

With `NC(N)=NC(N)=Nc1ccccc1`, the figures for the activity change, negative = inhibition in test [1] (setting [8]) and in test [3] (setting [8]) were -6.28% (inactive) and 7.27% (inactive), respectively. Further, the Potency result in test [2] is “inactive and 31.6 µM (active)”; in test [5] it was > 46 µM (inactive); in test [6], > 46 µM (inactive). Moreover, the activity, negative = inhibition in test [4] (setting [8]) was -15.1% (inactive). In test [7], the call was inactive.

Take `Cn1c(=O)c2[nH]c(-c3ccc(S(=O)(=O)O)cc3)nc2n(C)c1=O`: the results for the activity change, negative = inhibition in test [1] (setting [8]) and in test [3] (setting [8]) were 8.6% (inactive) and 8.07% (inactive), respectively. Besides, in test [2], the Potency result is “inactive”. The activity, negative = inhibition in test [4] (setting [8]) is 18% (inactive). For the same compound, the Potency in test [5] and in test [6] was > 46 µM (inactive) each time.

Turning to `Nc1nc2[nH]c(=O)cnc2c(=O)[nH]1`, the results for the activity change, negative = inhibition in test [1] (setting [8]) and in test [3] (setting [8]) were 6.93% (inactive) and -5.45% (inactive), respectively. The Potency entry in test [2] was “inactive”. The activity, negative = inhibition in test [4] (setting [8]) is 29.5% (inactive). In addition, the Potency in test [5] and in test [6] was > 46 µM (inactive) in each case. For the same compound, the call in test [7] was inactive.

For the compound `NS(=O)(=O)c1cccc2c1c([N+](=O)[O-])cc1nc(O)c(O)nc12`, the results for the activity change, negative = inhibition in test [1] (setting [8]) and in test [3] (setting [8]) were 7.91% (inactive) and 5.62% (inactive), respectively. Moreover, the Potency in test [2] was 25.1 µM (active) and inactive; in test [5], > 46 µM (inactive); in test [6] it was > 46 µM (inactive). In addition, in test [4] (setting [8]), the activity, negative = inhibition was -3.69% (inactive).
